Screening results (PubChem)
Cruzain inh noDet: cruzain (T. cruzi) inhibition without detergent | P25779 | purified cruzain, Z-FR-AMC fluorescence, no detergent | Potency, µM, without a hit: max response, negative = inhibition, hits mostly inhibitors | 200,000 compounds, 2.3% hits | AID 1476;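 also: plate controls were enzyme without inhibitor for no effect and buffer without enzyme for full effect; nearly all actives have a fitted effect of over 40% in size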
Target sequence (P25779 123-467 limits assumed): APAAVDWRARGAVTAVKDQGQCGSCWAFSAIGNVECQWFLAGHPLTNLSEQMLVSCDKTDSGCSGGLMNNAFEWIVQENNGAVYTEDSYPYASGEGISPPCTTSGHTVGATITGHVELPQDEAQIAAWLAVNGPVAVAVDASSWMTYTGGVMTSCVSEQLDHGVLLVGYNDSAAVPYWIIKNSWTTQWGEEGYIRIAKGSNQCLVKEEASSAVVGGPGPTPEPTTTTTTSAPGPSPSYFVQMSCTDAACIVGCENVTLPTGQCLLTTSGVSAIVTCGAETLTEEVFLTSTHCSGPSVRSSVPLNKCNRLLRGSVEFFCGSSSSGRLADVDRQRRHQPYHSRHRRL
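Detergent-free condition (0.00005% Triton X-100) in acetate buffer pH 5.5 with DTT. 1.5 nM enzyme and compound were pre-mixed 15 min, then 2 uM Z-FR-AMC substrate added; reaction progress from fluorescence change between first and third reads (60 s).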
Cruzain inh Det: inhibitors of Trypanosoma cruzi cruzain with detergent | purified cruzain, Z-FR-AMC fluorescence, 0.01% Triton | Potency, µM, without a hit: max response, negative = inhibition, most hits filed as inhibitors | 200,000 compounds, 0.43% hits;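 also: plate controls were neutral wells for no effect and buffer without enzyme for full effect; nearly all actives have a fitted effect of over 40% in size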
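Detergent-containing run (0.01% Triton X-100) in acetate buffer pH 5.5 with 5 mM DTT: enzyme at 1.5 nM final, 15 min compound preincubation at room temperature, then 2 uM Z-FR-AMC substrate. Activity taken as 60 s fluorescence increase at 360/450 nm.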
An asterisk follows results filed as active; ? = inconclusive. This is a sample that favours compounds with a hit; in the whole collection about 2.4% have one here. Calls follow the shape of the dose curve; as a rule, active = well fitted curve in the direction sought with a large enough effect; inconclusive = small, poorly fitted or top-dose-only effect, or another doubt; inactive = no such curve, though single readings can be large; an effect the other way counts as inactive or inconclusive. Potency is read from the fitted curve at half-maximal effect.

SMILES	Cruzain inh noDet	Cruzain inh Det
CNC(=S)N1N=C(c2ccc(C)cc2)CC1c1ccc(Br)cc1 (stereo not drawn)	2.5µM*	-2%
CCc1ccccc1N1CSC2=C(C#N)C(c3ccccc3F)CC(=O)N2C1 (stereo not drawn)	25µM*	-4%
O=C(O)CCC(=O)c1cccc2ccccc12	-9%	-2%
Cn1c(=O)cnc2cnc(Nc3ccccc3)nc21	25µM*	-6%
CCOc1ccc(C(=O)Nc2ccc(C(=O)OCc3cc(=O)n4c(C)csc4n3)cc2)cc1	8%	0%
CCC(=O)N1c2ccccc2CC1C(=O)NCCCN1CCN(c2cccc(Cl)c2)CC1 (stereo not drawn)	7%	0%
Cc1ccc(CN2C(=O)C3(SCC(=O)N3c3ccc(C)c(C)c3)c3ccccc32)cc1 (stereo not drawn)	?	-9%
COc1cc(/C=C(/C#N)C(=O)NCCc2c[nH]c3ccccc23)ccc1OCc1ccccc1F	7.9µM*	5%
O=C(Nc1ccc2nc(-c3ccco3)c(-c3ccco3)nc2c1)N1CCCCCC1	2µM*	14µM*
FB(F)F	-1%	3%
Cc1ccc(-n2cc(-c3ccccc3)nc2S(=O)(=O)CC(=O)Nc2ccc(F)cc2)cc1	27%	8%
O=C(CC1S/C(=N/N=C/c2cccs2)NC1=O)Nc1ccc(Cl)cc1 (stereo not drawn)	-27%	-2%
COc1ccc(C2/C=C\CN(C(=O)OCC3c4ccccc4-c4ccccc43)CC(=O)N2Cc2cccc(F)c2)cc1 (stereo not drawn)	25µM*	-2%
CCOc1ncccc1C(=O)OCC(=O)Nc1ccc(-c2nc3ccc(C)cc3s2)cc1	-3%	-5%
CC(=O)c1c(C)oc2ccc(NS(=O)(=O)c3ccc(C(C)C)cc3)cc12	8%	-10%
CC1C2CCC3C4CC=C5CC(N(C)C)CC[C@@]5(C)C4CC[C@@]32CN1C (stereo partly drawn)	-1%	3%
O=c1cc(-c2ccc(O)cc2)oc2c([C@H]3O[C@@H](CO)[C@@H](O)[C@@H](O)[C@@H]3O)c(O)cc(O)c12	-19%	-7%
O=C(c1ccccc1)[C@H]1[C@H](c2ccccc2)[C@@]2(N=C(c3ccccc3)OC2=O)C2c3ccccc3C=NN21 (stereo partly drawn)	10µM*	-7%
COc1ccc(C2Nc3ccc4ccccc4c3-c3c2c(=O)oc2ccccc32)cc1 (stereo not drawn)	10µM*	6%
OC[C@@H]1O[C@@H](n2cnc3c(SCc4ccccc4)ncnc32)[C@@H](O)[C@H]1O	1%	3%
C/C(C[n+]1ccccc1)=N\N=C(N)N	3%	6%
O=C(CNC(=O)c1ccccc1)OC(C(=O)c1ccccc1)c1ccccc1 (stereo not drawn)	4µM*	6.3µM*
CCOc1ccc(S(=O)(=O)c2c(C(=O)c3ccccc3)cnc3cc4c(cc23)OCCO4)cc1	32µM*	-6%
Cc1ccc(NC(=O)CSc2nnc([C@@H](N)Cc3c[nH]c4ccccc34)o2)c(C)c1	16µM*	18µM*
CC(NC(=O)OCc1ccccc1)C(=O)Oc1cc2oc(=O)cc(-c3ccccc3)c2cc1Cl (stereo not drawn)	?	22µM*
SMILES	Cruzain inh noDet	Cruzain inh Det
COc1ccccc1NC(=O)c1cnc(Nc2ccccc2OC)c2ccccc12	?	-10%
COc1ccc(OC)c(NC(=O)C(CCSC)NS(=O)(=O)c2cccs2)c1 (stereo not drawn)	4%	-4%
Cc1cc(=O)oc2c(CN3CCN(C)CC3)c(O)c(Cl)cc12	?	-22%
CC1CCCN(C(=O)c2ccc(CSc3nc4ccncc4n3Cc3ccccc3)cc2)C1 (stereo not drawn)	3%	-16%
CCOC(=O)C1=C(O)C(=O)N(c2ccc(S(N)(=O)=O)cc2)C1c1ccc(OC)cc1 (stereo not drawn)	-1%	1%
COc1cccc(C(=O)NCC(=O)N/N=C/c2ccc(OC(=O)c3cccs3)c(OC)c2)c1	9%	-4%
CCOC(=O)c1cccc(NC(=O)C2CCN(S(=O)(=O)c3ccc4c(c3)oc(=O)n4C)CC2)c1	2%	-3%
COC(=O)c1cc2sc(Cl)cc2n1CC(=O)NCCC(C)C	25µM*	3%
CN(C)c1nc(SCC#N)nc(N2CCOCC2)n1	-7%	4%
CC(=O)Nc1ccc(S(=O)(=O)N(C)c2ccccc2)cc1	-7%	3%
COc1cccc(CNC(=O)C(NS(=O)(=O)c2cccs2)C(C)C)c1 (stereo not drawn)	-4%	-6%
O=C(c1ccccc1)c1ccc2n1CC[C@H]2C(=O)O	-6%	-6%
Cc1nc2ccc(C(=O)O)cc2c2c1CC(C)S2 (stereo not drawn)	-4%	-8%
O=C(NCCCCc1ccccc1)C12CN(Cc3ccccc3)CC1C(c1cccc([N+](=O)[O-])c1)=NO2 (stereo not drawn)	7%	4%
O=[N+]([O-])c1ccc(Cl)c(CNc2ncnc3c2ncn3[C@@H]2CCCCO2)c1	0%	1%
CN(C)CCNc1oc(-c2ccc(COc3ccc(Cl)cc3)o2)nc1C#N	3%	-2%
COC(=O)c1ccc(NC(=O)CC2C(=O)N(c3cccc(OC)c3)C(=O)N2Cc2cccc(OC)c2)cc1 (stereo not drawn)	2%	-4%
C=C1c2ccccc2O[C@H](C(=O)OCC)C1OC (mixture of isomers)	-8%	1%
CC1CCc2c(sc(NC(=O)Cn3nc(C(F)(F)F)c4c3CCCCC4)c2C#N)C1 (stereo not drawn)	20µM*	2%
CN(C)N1C(N)=C(C#N)C(c2cccnc2)C2=C1CCCC2=O (stereo not drawn)	5%	0%
CC(C)(CC(=O)OCC(=O)Nc1ccc(F)c(Cl)c1)CC1=NS(=O)(=O)c2ccccc2N1	2%	-3%
CNC(=O)COc1ccc(NC(=O)CCn2nc(-c3ccc(C)cc3)c3ccccc3c2=O)cc1	24%	-3%
O=C(Nc1sc2c(c1C(=O)NCc1cccnc1)CCCC2)c1cc(=O)c2ccccc2o1	0%	-2%
O=C(Nc1ccc2nc(SCC(=O)N3CCCC3)sc2c1)c1ccccc1F	-8%	-3%
CCOc1ccccc1Nc1nc(-c2sc(NC(=O)c3cccc(Cl)c3)nc2C)cs1	6.3µM*	0%
SMILES	Cruzain inh noDet	Cruzain inh Det
Clc1ccccc1-c1nnc2sc(-c3ccc4c(c3)OCO4)nn12	?	-3%
Cc1cc(C)c(NC(=O)CSc2nc3ccccc3c3nc(-c4ccccc4)nn23)c(C)c1	-3%	4%
c1ccc(CCN2CCOCC2)nc1	7%	0%
CCCN(C(=O)Nc1cn(CC(C)C)c(=O)c2ccccc12)c1ccc(F)cc1	-5%	-7%
CCCOc1ccc(C(=O)NC(=S)Nc2nc3ccc(C)cc3s2)cc1	25µM*	7%
Cc1ccc(CNC(=O)[C@H]2C[C@@H]2[C@H](NP(=O)(c2ccccc2)c2ccccc2)c2ccccc2)c(F)c1F	-8%	3%
S=C(Nc1ccccc1)Nc1ccc(OCc2ccccc2)cc1	13µM*	5%
CC(C)OC(=O)CC(=O)CSc1nc(-c2ccc(F)cc2)cc(-c2ccccc2)c1C#N	-6%	-5%
CCCN(CCC)S(=O)(=O)c1ccc(NS(=O)(=O)c2ccc(F)cc2)cc1	4%	-8%
CC(C)(C)c1ccc(O)c(CN(Cc2cc(C(C)(C)C)ccc2O)C2CCCCC2)c1	3%	2%
CCOC(=O)c1c(-c2ccccc2Cl)csc1NC(=O)c1cc(S(=O)(=O)N2CCOCC2)ccc1C	25µM*	-2%
CC(C)COC[C@H](CN(Cc1ccccc1)c1ccccc1)N1CCCC1	-3%	0%
Cc1cccc(-c2nc3scc(CCNS(=O)(=O)c4ccc(F)cc4C)n3n2)c1	26%	-9%
Cc1ccc2c(c1)cc(C(=O)NCc1ccccc1C)n2C	-12%	-1%
